# Where “and” joins values, the source holds several entries; their conditions need not be identical. Identical values can stand only once. Results filed as inconclusive are left out. Where a call stands in place of a potency, no number is given. A structure can be active in one record and inactive in another. Calls of active or inactive are those of the source. Calls follow the shape of the full dose curve.
# Experiment: qHTS assay for small molecule agonists of the antioxidant response element (ARE) signaling pathway - cell viability counter screen (AID 743203); also: nearly all actives have a fitted effect of over 55% in size
# Conditions: ARE-bla HepG2 viability, CellTiter-Glo luminescence, 16 h; series mostly up to 73.3 µM
# From the text: National Center for Advancing Translational Sciences [NCATS]
# NIH Chemical Genomics Center [NCGC]
# U.S. Environmental Protection Agency [EPA]
# National Institutes of Environmental Health Sciences [NIEHS]
# National Toxicology Program [NTP]
# U.S. Food and Drug Administration [FDA]
# Oxidative stress has been implicated in the pathogenesis of a variety of diseases ranging from cancer to neurodegeneration. The antioxidant response element (ARE) signaling pathway plays an important role in the amelioration of oxidative stress. The CellSensor ARE-bla HepG2 cell line (Invitrogen) can be used for analyzing the Nrf2/antioxidant response signaling pathway. Nrf2 (NF-E2-related factor 2) and Nrf1 are transcription factors that bind to AREs and activate these genes. The CellSensor ARE-bla Hep G2 cell line contains a beta-lactamase reporter gene under control of the Antioxidant Response Element (ARE) stably integrated into HepG2 cells. The activation of the report gene under culture conditions can be detected by fluorescence intensity. This cell line has been used to screen the Tox21 10K compound library to identify agonists that induce oxidative stress. The cytotoxicity of the Tox21 compound library against the ARE-bla cell line was tested in parallel by measuring the cell viability using CellTiter-Glo assay (Promega, Madison, WI) in the same wells.
# Tox21 Assay Protocol Summary:
# ARE-bla HepG2 cells were dispensed at 2,000 cells/5 ul/well in 1536-well white wall/solid bottom plates using a Multidrop Combi (ThermoFisher Scientific, Waltham, MA) dispenser. After the assay plates were incubated at 37C/5% CO2 for 5 hrs, 23 nL of compounds dissolved in DMSO, positive controls or DMSO only was transferred to the assay plate by a pintool work station (Kalypsys, San Diego, CA). The plates were incubated at 37C/5% CO2 for 16 hrs, followed by addition of 4 ul/well of CellTiter-Glo reagent into the assay plates using a Flying Reagent Dispenser (Aurora Discovery, San Diego, CA). After 30 min incubation at room temperature, the luminescence intensity in the assay plates was measured using a ViewLux (PerkinElmer, Shelton, CT) plate reader.
# Potency is read from the fitted curve at half-maximal effect.
row,SMILES,Potency
1,Nc1ccc(Cl)c(Cl)c1,inactive
2,CCN(N=O)C(N)=O,inactive
3,CCCCCCCCCCCOC(=O)c1ccccc1C(=O)OCCCCCCCCCCC,inactive
4,CCOc1cc(C=O)ccc1O,inactive
5,Nc1ccc(-c2ccc(N)c(N)c2)cc1N,inactive
6,c1ccc(-c2cccc(-c3ccccc3)c2)cc1,inactive
7,N#CCCCl,inactive
8,Cc1ccc2c(c1N)C(=O)c1ccccc1C2=O,inactive
9,CCC(=O)O[C@H]1CC[C@H]2[C@@H]3CCC4=CC(=O)CC[C@]4(C)[C@H]3CC[C@]12C,68.6 µM (active) and inactive
10,O=P(Oc1ccccc1)(Oc1ccccc1)Oc1ccccc1,inactive
11,CCCCCCCCC(=O)NCc1ccc(O)c(OC)c1,inactive
12,O=[N+]([O-])c1cccc2ccccc12,inactive
13,CC(C)NC(C)C,inactive
14,O=C(O)C(F)(F)C(F)(F)C(F)(F)C(F)(F)C(F)(F)C(F)(F)C(F)(F)F,inactive
15,C=C(C)[C@H]1Cc2c(ccc3c2O[C@@H]2COc4cc(OC)c(OC)cc4[C@@H]2C3=O)O1,15.6 µM (active) and 3.86 µM (active) and 3.76 µM (active)
16,COc1ccc(C(CN(C)C)C2(O)CCCCC2)cc1 (stereo not given),inactive
17,CC(C)=CC1C(C(=O)OCc2coc(Cc3ccccc3)c2)C1(C)C (stereo not given),inactive
18,C1=Cc2cccc3cccc1c23,inactive
19,CCN(CC)C(=O)/C(Cl)=C(\C)OP(=O)(OC)OC,inactive
20,C=CCc1ccc(OC)cc1,inactive

row,SMILES,Potency
1,CCCCOCCOP(=O)(OCCOCCCC)OCCOCCCC,inactive
2,CCOP(=S)(OCC)O/N=C(\C#N)c1ccccc1,inactive
3,S=C1NCCN1,inactive
4,CC(C)N(C(=O)SCC(Cl)=C(Cl)Cl)C(C)C,inactive
5,Nc1c(Cl)cc([N+](=O)[O-])cc1Cl,inactive
6,O=S(=O)(Oc1ccc(Cl)cc1)c1ccc(Cl)cc1,inactive
7,O=C(CCl)c1ccccc1,inactive
8,Cc1ccc(N)c(N)c1,inactive
9,CCC(C)(C)c1ccc(O)cc1,inactive
10,C=C(C)C(=O)OCC1CO1 (stereo not given),inactive
11,ClC1C(Cl)C(Cl)C(Cl)C(Cl)C1Cl (stereo not given),inactive
12,CCC(C)c1ccc(O)cc1 (stereo not given),inactive
13,C[C@]12CCC(=O)C(O)=C1CC[C@@H]1[C@@H]2CC[C@]2(C)C(=O)CC[C@@H]12,inactive
14,CCCCNC(=O)n1c(NC(=O)OC)nc2ccccc21,inactive
15,CCCCCCCCOC(=O)c1ccccc1C(=O)OCCCCCCCC,inactive
16,CN(C)C(=O)Nc1ccc(Cl)cc1,inactive
17,Cc1ccc(OP(=O)(Oc2ccc(C)cc2)Oc2ccc(C)cc2)cc1,inactive
18,Cc1cc(Cl)ccc1OCCCC(=O)O,inactive
19,c1ccc(P(c2ccccc2)c2ccccc2)cc1,inactive
20,C[C@]12CCC(=O)C[C@@H]1CC[C@@H]1[C@@H]2CC[C@]2(C)[C@@H](O)CC[C@@H]12,inactive

# Reference: PubChem BioAssay (Tox21)
